# PubChem BioAssay
# Values without a mark were called inactive. Active and inactive are the calls of the source.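 How the source made its calls: active means growth inhibition above 50% at the single 2 µM test dose, taken to imply half-maximal potency below 2 µM; inactive means the rest.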
# Assay: antimalarial activity against Dd2 strain (AID 2302);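 further: 0% = DMSO untreated growth and 100% = chloroquine plus artemisinin killed control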
# Conditions: P. falciparum Dd2 in RBCs, LDH growth readout, 72 h; at 2 µM; active compounds read high
row,SMILES,growth inhibition
1,CC(CN1CCN(C)CC1)C(=O)Nc1cccc(-c2cccc(-c3nc4ccccc4[nH]3)c2)c1 (stereo not given),19%
2,Cc1ccccc1N1CCN(c2ccc(C(=O)Nc3ccccc3)cc2)CC1,91% (active)
3,OCCN1CCN(Cc2ccc(-c3ccc(-c4nc5ccc(C(F)(F)F)cc5[nH]4)s3)cc2)CC1,99% (active)
4,NC(N)=NCCCN(Cc1ccccc1)c1ccc(Cl)cc1,98% (active)
5,O=[N+]([O-])c1cccc(S(=O)(=O)N2CCN(CC(O)COc3ccc(-c4ccccc4)cc3)CC2)c1 (stereo not given),32%
6,COc1ccc(-c2cccc(NC(=O)c3ccc(Cl)cc3)c2)cc1CNC(C)C,44%
7,c1cc2c3c(cccc3c1)NC(CCCCCCCCC1=Nc3cccc4cccc(c34)N1)=N2,6%
8,CCc1ccc(C(=O)Nc2cccc(CN3CCCN(Cc4ccc(O)cc4)CC3)c2)cc1,74% (active)
9,c1ccc(COc2ccccc2COc2ccccc2-c2ccc3cccnc3n2)cc1,95% (active)
10,O=S(=O)(Nc1ccc(CCN2CCC(N3CCCCC3)CC2)cc1)c1ccc2ccccc2c1,80% (active)
11,Cc1cccc(CNc2nc(C)cc(N[C@@H](Cc3ccccc3)C(=O)NCCOc3ccccc3)n2)c1,54% (active)
12,Cc1cc(C(F)(F)F)n2nc(C3CCN(Cc4cc(C)c(O)c(C)c4)C3)cc2n1 (stereo not given),99% (active)
13,CC1(C)CN(CCC2CCC(NC(=O)/C=C/c3ccccc3F)CC2)Cc2ccc(C#N)cc21 (stereo not given),82% (active)
14,NC(N)=NCCCCN(Cc1ccccc1)c1ccccc1,98% (active)
15,Cc1cc(N(C)CCCN2CCCCC2)nc(Nc2ccc(Cl)cc2)n1,82% (active)
